# Experimental data published in the supplement of paper PMC8728848.
# This excerpt belongs to a sample that is enriched for the strongest signals.
# Tests used:
# Assay in all cases: glycan array binding signal (z-score within array); higher = stronger binding
# Conditions in all cases: glycan notation: IUPAC condensed, linker removed
# [1] = target: Fuc(a1-2)Gal(b1-3)[Fuc(a1-4)]GlcNAc
# Summary of the method: (§1)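 Columns mapping to the same glycan were averaged after glycan names were converted to IUPAC-condensed notation. The data come from 3228 arrays in the Consortium for Functional Glycomics database, limited to those with an available protein sequence. Binding is reported as a within-array Z-score averaged across arrays of one protein sequence and across linkers.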
# [2] = target: Fuc(a1-2)Gal6S(b1-3)GlcNAc6S
# Summary of the method: as §1
# [3] = target: Fuc(a1-2)[Gal(a1-3)]Gal(b1-3)GlcNAc
# Summary of the method: as §1
# [4] = target: Fuc(a1-2)[Gal(a1-3)]Gal(b1-3)GlcNAc(b1-2)Man(a1-3)[Fuc(a1-2)[Gal(a1-3)]Gal(b1-3)GlcNAc(b1-2)Man(a1-6)]Man(b1-4)GlcNAc(b1-4)GlcNAc
# Summary of the method: as §1
# [5] = target: Fuc(a1-3)[Gal(b1-4)]Glc6S
# Summary of the method: as §1
# [6] = target: Fuc(a1-3)[Gal(b1-4)]GlcNAc(b1-3)Gal(b1-4)[Fuc(a1-3)]GlcNAc
# Summary of the method: as §1
# [7] = target: Fuc(a1-3)[Gal(b1-4)]GlcNAc6S
# Summary of the method: as §1
# [8] = target: Gal(a1-3)Fuc(a1-2)Gal(b1-4)GlcNAc(b1-3)[Gal(a1-3)Fuc(a1-2)Gal(b1-4)GlcNAc(b1-6)]GalNAc
# Summary of the method: as §1
# Gal(a1-3)Gal(b1-3)GlcNAc = target: Gal(a1-3)Gal(b1-3)GlcNAc
# Summary of the method: as §1
# Gal(b1-3)GalNAc = target: Gal(b1-3)GalNAc
# Summary of the method: as §1
# [9] = target: Gal(b1-3)GalNAc(a1-3)[Fuc(a1-2)]Gal(b1-4)Glc
# Summary of the method: as §1
# Gal(b1-3)GlcNAc(b1-2)Man = target: Gal(b1-3)GlcNAc(b1-2)Man
# Summary of the method: as §1
# [10] = target: Gal(b1-3)[Fuc(a1-4)]GlcNAc(b1-2)Man(a1-3)[Gal(b1-3)[Fuc(a1-4)]GlcNAc(b1-2)Man(a1-6)]Man(b1-4)GlcNAc(b1-4)[Fuc(a1-6)]GlcNAc
# Summary of the method: as §1
# [11] = target: Gal(b1-3)[Neu5Ac(a2-6)]GalNAc
# Summary of the method: as §1
# Gal(b1-4)Glc6S = target: Gal(b1-4)Glc6S
# Summary of the method: as §1
# [12] = target: Gal(b1-4)GlcNAc(b1-3)Gal(b1-4)GlcNAc(b1-2)[Gal(b1-4)GlcNAc(b1-3)Gal(b1-4)GlcNAc(b1-6)]Man(a1-6)[Gal(b1-4)GlcNAc(b1-3)Gal(b1-4)GlcNAc(b1-2)Man(a1-3)]Man(b1-4)GlcNAc(b1-4)GlcNAc
# Summary of the method: as §1
# [13] = target: Gal(b1-4)GlcNAc(b1-3)Gal(b1-4)GlcNAc(b1-3)Gal(b1-4)GlcNAc(b1-3)Gal(b1-4)GlcNAc(b1-2)Man(a1-3)[Gal(b1-4)GlcNAc(b1-3)Gal(b1-4)GlcNAc(b1-3)Gal(b1-4)GlcNAc(b1-3)Gal(b1-4)GlcNAc(b1-2)Man(a1-6)]Man(b1-4)GlcNAc(b1-4)[Fuc(a1-6)]GlcNAc
# Summary of the method: as §1
# [14] = target: Gal(b1-4)GlcNAc(b1-3)Gal(b1-4)GlcNAc(b1-3)GalNAc
# Summary of the method: as §1
# [15] = target: Gal(b1-4)GlcNAc(b1-6)Gal(b1-4)GlcNAc
# Summary of the method: as §1
# [16] = target: Gal3S(b1-3)[Fuc(a1-4)]GlcNAc
# Summary of the method: as §1
# Gal3S6S(b1-4)GlcNAc6S = target: Gal3S6S(b1-4)GlcNAc6S
# Summary of the method: as §1
# Gal6P(b1-4)GlcNAc = target: Gal6P(b1-4)GlcNAc
# Summary of the method: as §1
# Gal6S(b1-4)Glc6S = target: Gal6S(b1-4)Glc6S
# Summary of the method: as §1
# GalNAc(b1-4)GlcNAc6S = target: GalNAc(b1-4)GlcNAc6S
# Summary of the method: as §1
# [17] = target: Glc(a1-4)Glc(a1-4)Glc(a1-4)Glc
# Summary of the method: as §1
# [18] = target: GlcNAc(b1-2)Gal(b1-3)GalNAc
# Summary of the method: as §1
# [19] = target: GlcNAc(b1-2)Man(a1-3)[GlcNAc(b1-2)Man(a1-6)]Man(b1-4)GlcNAc(b1-4)[Fuc(a1-6)]GlcNAc
# Summary of the method: as §1
# [20] = target: GlcNAc(b1-2)[GlcNAc(b1-6)]Man(a1-6)[GlcNAc(b1-2)Man(a1-3)]Man(b1-4)GlcNAc(b1-4)GlcNAc
# Summary of the method: as §1
# [21] = target: GlcNAc(b1-3)Gal(b1-4)GlcNAc(b1-3)Gal(b1-4)GlcNAc(b1-3)GalNAc
# Summary of the method: as §1
# [22] = target: GlcNAc(b1-3)[GlcNAc(b1-4)][GlcNAc(b1-6)]GlcNAc
# Summary of the method: as §1
binder,measurement,setting,value
CaSRK1 (Capsicum annuum) (protein) MALCKIFPFAFILLSCSCYLISGQRFDYPTANLSTTWINSVSAPHSIDYTDGSRIRAILLRGTFGPRYACGFYCNGNCESYLFAIFIVQTNSASQITSPAIGFPQVVWSANRNNPVKINSTLQLTAEGDLVLRDADGTLAWSTNTAGKSVAGLSLTDEGNLALFDSKNATVWQSFDHPTDALVPGQKLVPGMKLTASVSRTNWTAGGLFALSAIDNGLVAFVESNPPQKYFEASVGGSNTSGGSNYVKYLNGSLTLFTHSADTTELILISITPASSAQYMKLESNGHLKVYEWTSRGWREVDDLLTGFRGECNYPTVCGRYGICTMGQCSCPTSSSSRTYFRPIDVRRPSLGCSEVTKLTCQNTKKHSPLEVEDVDYFAFKAGISDTDLNTCKRACLEKCSCKAAFFRSGLNSSRTRGDCYLPTEIFSIMNNEKDRTRYDSVAFIKVQV,glycan array binding signal (z-score),[1],-0.523
same,glycan array binding signal (z-score),[2],2.31
same,glycan array binding signal (z-score),[3],2.37
same,glycan array binding signal (z-score),[4],-0.546
same,glycan array binding signal (z-score),[5],-0.056
same,glycan array binding signal (z-score),[6],0.387
same,glycan array binding signal (z-score),[7],0.606
same,glycan array binding signal (z-score),[8],3.39
same,glycan array binding signal (z-score),Gal(a1-3)Gal(b1-3)GlcNAc,3.11
same,glycan array binding signal (z-score),Gal(b1-3)GalNAc,-0.395
same,glycan array binding signal (z-score),[9],0.178
same,glycan array binding signal (z-score),Gal(b1-3)GlcNAc(b1-2)Man,5.29
same,glycan array binding signal (z-score),[10],-0.295
same,glycan array binding signal (z-score),[11],-0.368
same,glycan array binding signal (z-score),Gal(b1-4)Glc6S,-0.386
same,glycan array binding signal (z-score),[12],3.63
same,glycan array binding signal (z-score),[13],0.677
same,glycan array binding signal (z-score),[14],2.85
same,glycan array binding signal (z-score),[15],0.04
same,glycan array binding signal (z-score),[16],-0.07
same,glycan array binding signal (z-score),Gal3S6S(b1-4)GlcNAc6S,2.4
same,glycan array binding signal (z-score),Gal6P(b1-4)GlcNAc,-0.342
same,glycan array binding signal (z-score),Gal6S(b1-4)Glc6S,0.802
same,glycan array binding signal (z-score),GalNAc(b1-4)GlcNAc6S,0.352
same,glycan array binding signal (z-score),[17],0.933
same,glycan array binding signal (z-score),[18],-0.097
same,glycan array binding signal (z-score),[19],-0.143
same,glycan array binding signal (z-score),[20],-0.46
same,glycan array binding signal (z-score),[21],-0.477
same,glycan array binding signal (z-score),[22],-0.34
